# Bioassay records (PubChem BioAssay)
# Compounds with a hit are over-represented: about 19% of the library has one in this group of screens.
# TDP1 cell noCPT = qHTS for Inhibitors of human tyrosyl-DNA phosphodiesterase 1 (TDP1): qHTS in cells in absence of CPT. Potency, µM (doses to about 46.2 µM), actives largely listed as inhibitors. hit rate 15% among 420,000. DT40 Tdp1-/- hTDP1 cells, no CPT, ATP luminescence, 48 h; note: nearly all actives have a fitted effect of over 55% in size
#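 Cells were dispensed at 400 per well, compounds added by pin tool, plates incubated ≥48 hr at 37 °C, then CellTiter-Glo added for 30 min at room temperature before luminescence reading. Line: DT40 Tdp1-/- complemented with hTDP1; camptothecin omitted.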
# DT40 TDP1 CPT = DT40-hTDP1 cell growth loss with CPT; chicken DT40 Tdp1-/-;hTDP1 cells + 20 nM CPT, ATP luminescence, 48 h; Potency, µM (doses to about 46.2 µM), usual class: inhibitors; hit rate 12% among 420,000; note: nearly all actives have a fitted effect of over 55% in size
#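 Cell growth measured by CellTiter-Glo luminescence after a minimum 48 h, 37 C compound exposure with 20 nM CPT in Tdp1-knockout DT40 cells stably expressing hTDP1, seeded 400/well; qHTS titration format.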
# TDP1 block = inhibitors of human tyrosyl-DNA phosphodiesterase TDP1; Q9NUW8; Potency, µM (highest dose often 130 µM), most hits filed as inhibitors; recombinant TDP1, AlphaScreen DNA substrate cleavage; AID 485290; hit rate 0.28% among 350,000; note: nearly all actives have a fitted effect of over 40% in size
#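 Here, a 5' biotin and 3' phosphotyrosine-FITC DNA oligonucleotide reports Tdp1 activity: intact substrate bridges AlphaScreen beads, while cleavage leaves a 3' phosphate and drops signal. All incubations at room temperature.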
# VP16 counter = inhibits Gal4-VP16 luciferase reporter, ROR gamma counter-screen. Drosophila S2 Gal4-VP16 UAS-luciferase, luminescence, 20 h. Potency, µM (highest dose often 53.6 µM), most hits filed as inhibitors. hit rate 3.5% among 310,000. AID 2546;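 note: Gal4-VP16 expression switched on by copper sulfate through the metallothionein promoter; nearly all actives have a fitted effect of over 50% in size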
# RORg inh = blocks mouse ROR gamma transcriptional activity. hit rate 5.4% among 310,000. Potency, µM (highest dose often 53.6 µM), actives largely listed as inhibitors. P51450. Drosophila S2 Gal4-RORgamma UAS-luciferase reporter, 20 h; note: nearly all actives have a fitted effect of over 60% in size
# Target sequence (P51450 whole entry, looked up, the tested form may be a part): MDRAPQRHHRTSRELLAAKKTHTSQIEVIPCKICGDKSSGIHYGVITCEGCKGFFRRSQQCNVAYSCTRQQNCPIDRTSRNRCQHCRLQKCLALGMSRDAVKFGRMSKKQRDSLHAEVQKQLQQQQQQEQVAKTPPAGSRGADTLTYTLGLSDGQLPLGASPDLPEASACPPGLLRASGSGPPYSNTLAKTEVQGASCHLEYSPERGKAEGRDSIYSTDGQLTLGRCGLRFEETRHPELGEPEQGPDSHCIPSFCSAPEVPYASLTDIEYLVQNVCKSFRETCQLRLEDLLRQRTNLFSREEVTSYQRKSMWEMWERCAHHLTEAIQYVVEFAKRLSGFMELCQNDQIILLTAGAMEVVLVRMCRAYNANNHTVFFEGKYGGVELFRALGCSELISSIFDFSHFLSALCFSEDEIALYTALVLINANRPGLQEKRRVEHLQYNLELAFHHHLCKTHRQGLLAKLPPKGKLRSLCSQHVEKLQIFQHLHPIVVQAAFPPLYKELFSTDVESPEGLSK
#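 Stable Schneider cell line, Gal4 DNA-binding domain fused to ROR gamma, UAS-luciferase. Cmpd 1 hr RT → CuSO4 700 uM final → 20 hr RT → luciferase reagent 10 min → luminescence.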
# A number is an active result; – = inactive; ? = inconclusive; · = no result shown; [ ] = dose if it differs, or a comment. Calls come from the whole dose curve; as a rule, active = well fitted curve in the direction sought with a large enough effect; inconclusive = small, poorly fitted or top-dose-only effect, or another doubt; inactive = no such curve, though single readings can be large; an effect the other way counts as inactive or inconclusive.
SMILES,TDP1 cell noCPT,DT40 TDP1 CPT,TDP1 block,VP16 counter,RORg inh
Cc1nc(N)sc1C(=O)N/N=C/c1ccc([N+](=O)[O-])cc1,–,–,–,–,–
Cc1cc(C)c(NC(=O)C2CCN(c3nc4ccccc4[nH]3)CC2)c(C)c1,–,?,–,·,·
CC(=O)Nc1cccc(-n2nnc(SCC(=O)Nc3ccccc3)n2)c1,–,–,–,–,–
O=C(COC(=O)c1ccccn1)Nc1nc(-c2cccc([N+](=O)[O-])c2)cs1,18.4µM,?,–,35.5µM,12.6µM
O=C(CCS(=O)(=O)c1cc(Br)cc2c1N(C(=O)C1CC1)CC2)NCc1ccco1,?,–,–,–,?
O=C(Nc1ccc2nc(SCC(=O)N3CCc4ccccc43)sc2c1)c1cccc(F)c1,4.1µM,3.7µM,–,·,·
COc1ccccc1C(=O)NCCn1cc(SCc2ccc(C)cc2)c2ccccc21,?,23µM,–,·,·
COc1cccc(C(=O)N2CCN(c3nc4cc(C)cc(C)c4cc3C#N)CC2)c1,16µM,23µM,·,·,·
Cc1occc1C(=O)N/N=C/C(Br)=C/c1ccccc1,12µM,9.2µM,–,–,?
CCCOc1ccc2oc(=O)c3c(c2c1)CCCN3C(=O)CN1CCCC(C(=O)OCC)C1 (stereo unspecified),23µM,?,–,?,–
Oc1c(Br)cc(C=Nc2ccc3nc(-c4ccccc4)[nH]c3c2)c(O)c1Br,15µM,16µM,–,–,–
CN1CCN(c2ncnc3ccc(-c4cccc(NS(C)(=O)=O)c4)cc23)CC1,6.5µM,3.7µM,·,–,–
CCC(Oc1ccccc1)C(=O)N1CCN(Cc2cc(=O)n3nc(-c4cccc(C)c4)sc3n2)CC1 (stereo unspecified),23.1µM,?,–,·,·
CCOC(=O)c1cc(=O)[nH]c2ccccc12,–,–,–,–,–
CN1C(=O)[C@H]2[C@@H](/C=C/c3ccccc3)N3C(=O)CN(Cc4ccccn4)C(=O)[C@@]3(Cc3ccccc3)[C@H]2C1=O,–,–,–,·,·
COc1cc(/C=C/C(=O)N2CCN(c3ccccn3)CC2)cc(OC)c1OC,23µM,?,–,–,–
Cc1ccc(C(=O)Nc2ccccc2C(=O)O)cc1S(=O)(=O)N1CCCCCC1,?,?,–[12.3 µM],·,·
CC1=CC(C)(C)NC(=S)N1c1ccc(Cl)cc1,?,–,·,·,·
CCOC(=O)c1cccc(NC(=O)c2ccc3c(c2)OCO3)c1,11.6µM,14.6µM,·,–,–
O=c1oc2cc(OCc3ccc(C(F)(F)F)cc3)ccc2cc1-c1ccccn1,–,–,–,–,–
COc1ccccc1CCNC(=O)Cn1ccc2cc(S(=O)(=O)N3CCCCCC3)ccc21,?,?,–,·,·
COCCOC(=O)Cn1nnc2sc(-c3ccccc3)cc2c1=O,–,–,–,·,·
CCN1CCN(c2ccc(NS(=O)(=O)c3c(C)nc4sccn4c3=O)cc2Cl)CC1,?,?,–,·,·
CNc1oc(-c2ccccc2)nc1S(=O)(=O)c1ccc(C)cc1,–,–,–,–,–
CCOC(=O)N/N=C/c1ccc(C)o1,–,–,–,–,–
SMILES,TDP1 cell noCPT,DT40 TDP1 CPT,TDP1 block,VP16 counter,RORg inh
COc1cccc(CNC(=O)c2c(OC)cc(=O)n3c2CCN(C(=O)C2CC24CCCC4)CC3)c1 (stereo unspecified),–,–,·,·,·
C=CCn1c(SCC(=O)NCC)nnc1-c1cc2c(s1)CCC(CC)C2 (stereo unspecified),16µM,23µM,–,–,–
COc1ccc(C)cc1NC(=O)Cc1csc(NC(=O)Nc2ccccc2OC)n1,16.4µM,?,·,·,·
O=C(CN1CCN(c2ccc(O)cc2)CC1)Nc1cc([N+](=O)[O-])ccc1Cl,20.6µM,20.6µM,–,?,–
Cc1cc(-c2ccc(C(C)C)c(S(=O)(=O)N3CCN(c4ccccn4)CC3)c2)on1,21µM,18µM,–,–,–
CN(c1ccccc1)S(=O)(=O)c1ccc(NC(=S)NC(=O)C2CC2)cc1,12µM,?,–,?,11µM
N#C/C(=C\c1ccccc1)C(=O)NC1CC1,–,–,·,–,–
O=S(=O)(Nc1ccc2ccccc2c1)c1ccccc1,?,?,–,–,–
CCc1c(C(=O)NCc2ccccc2Cl)[nH]c(C)c1C(C)=O,16µM,23µM,–,–,–
CCc1ccc2nc(N(CCN(CC)CC)C(=O)c3ccco3)sc2c1,?,21µM,–,·,·
CC1(C)ON(C2CCCCC2)[C@H]2c3nc4ccccc4n3C[C@H]21,–,–,·,–,14µM
COc1ccc(/C=N/NC(=O)c2ccc(N(C)S(=O)(=O)c3ccccc3)cc2)cc1,23µM,?,–,–,?
CC(C)(C)c1ccc(C(=O)N2CCC(C(=O)NC3CC3)CC2)cc1,–,–,·,–,–
Cc1cccc(OCCOc2ccccc2C=C(C#N)C#N)c1,?,?,–,–,?
N#Cc1ccc(CSc2nnc(-c3cccs3)n2-c2ccccc2)cc1,–,–,–,–,–
CCOC(=O)c1ccc(N2C(=O)c3n[nH]c(C)c3C2c2ccc(OCC)cc2)cc1 (stereo unspecified),10µM,?,–,·,·
Cc1ccc(NC(=O)CNC(c2ccccc2)c2ccccc2)c(F)c1,?,?,–,–,–
CCc1cc(C(=O)N/N=C/c2ccc(O)cc2O)c2ccccc2n1,?,8.2µM,–,?,11.2µM
FC(F)(F)c1cc(Cl)c2nc(-c3ccc(Cl)cc3)c(Cc3ccsc3)n2c1,–,–,·,·,·
O=C(COC(=O)CCNS(=O)(=O)c1cccc(C(F)(F)F)c1)NC(=O)NC1CCCCC1,–,?,–,–,–
COC(=O)C(C)N(C(=O)c1ccc(Cl)cc1)c1c(C)cccc1C (stereo unspecified),?,15µM,–,–,?
O=C(Nc1nnc(C2CC2)s1)c1cccc(S(=O)(=O)N2CC(c3ccccc3)CC2=O)c1 (stereo unspecified),–,–,–,–,–
O=C(NCCn1cc(SCc2ccccc2)c2ccccc21)c1cccs1,7.3µM,15µM,–,·,·
COC1=CC(=O)c2nc(Cl)ccc2C1=O,1µM,0.58µM,·,·,·
Cc1ccc(S(=O)(=O)Nc2ccc3c(c2)C(=O)N([C@@H](C)CO)C[C@@H](C)[C@@H](CN(C)S(=O)(=O)c2ccccc2)OCCCC[C@H](C)O3)cc1,10µM,8.2µM,·,·,·
SMILES,TDP1 cell noCPT,DT40 TDP1 CPT,TDP1 block,VP16 counter,RORg inh
COc1ccccc1NC(=O)C1=C(C)Nc2nnnn2C1c1cc(Br)ccc1OC (stereo unspecified),?,–,–,–,–
CCc1ccc(CN(Cc2cn[nH]c2-c2ccc(OC)cc2)C(=O)Nc2ccc(Br)cc2)cc1,18µM,23µM,–,·,·
CCC(=O)N1CCc2cc(-c3csc(NC(=O)c4ccco4)n3)ccc21,13µM,?,–,–,–
O=C(Nc1cccc2cccnc12)c1csc(COCCO)n1,13µM,23µM,·,·,·
CCOC(=O)[C@H]1[C@H]2COc3ccc(Cl)cc3[C@@H]2N2C(=O)c3cc(Cl)ccc3NC(=O)[C@@]12C,?,13µM,–,·,·
C=CCNC(=S)Nc1ccc(F)cc1F,?,–,–,–,–
COc1ccc(Nc2nnc(-c3ccc(C(N)=O)cc3)c3ccccc23)cc1,?,?,·,–,–[1.91 µM]
COc1cc2c(cc1OC)CN(Cc1ccc(C)cc1)CC2,–,–,·,–,–
